Imprint erasure = inducers of genomic imprint erasure in mouse ES cells; mouse ES Peg3-LacZ reporter, beta-gal luminescence, 40 h; Potency, µM (titrated, usually from 60.7 µM), usual class: activators; hit rate 0.02% among 110,000
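Each well holds 300 Peg3LacZ-Neo (maternal) female ES cells incubated 40 h at 37C, 5% CO2. LacZ is measured by BetaGlo luminescence, with AC50 and maximum efficacy derived from dose-response curves.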
CRE-bla Fsk = CRE-bla signaling modulation under forskolin stimulation. CHO CRE-bla reporter (cAMP response element driving beta-lactamase), forskolin EC10, beta-lactamase ratio. Potency, µM (doses to about 38.2 µM), most hits filed as activators. hit rate 2.5% among 71,000; active means well fitted activation curve with a large enough effect in the signal ratio, with a control signal flat, not every such curve was filed as active; inconclusive means small, poorly fitted or top-dose-only effect, or effect the other way, or a change in a side signal; the % refers to the signal ratio
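CRE-bla CHO reporter cells treated with compound titration plus EC10 NKH 477 (water-soluble forskolin), incubated 3 h at 37 °C; CCF4 loading 2 h at room temperature, 460/530 nm emission ratio read, AC50 values derived for positive or negative modulators.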
p53ts 39C tox = p53ts cell cytotoxicity, nonpermissive temperature; H1299-p53A138V viability at 39C, ATP luminescence, 24 h; Potency, µM (top dose mostly 46.1 µM), hits mostly cytotoxic; hit rate 1.5% among 130,000; AID 902; further: nearly all actives have a fitted effect of over 55% in size
p53ts 32C kill = p53ts cell cytotoxicity, permissive temperature | H1299-p53A138V at 32C, ATP luminescence viability, 24 h | Potency, µM (top dose mostly 46.1 µM), actives largely listed as cytotoxic | hit rate 0.93% among 130,000 | AID 924; further: nearly all actives have a fitted effect of over 55% in size
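ATP-content luminescence (ATPlite) read-out after 24 h compound exposure at 32C in H1299-p53A138V cells (600/well). Tested up to 46 uM. Normalized to DMSO (0%) and 100 uM tamoxifen (100% killing); Hill-fit AC50.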
IkB sig inh = inhibitors of IkB signaling in ABC-DLBCL cells. ABC-DLBCL IkBa-CBG/CBR dual luciferase ratio, 4 h; response scale: scaled: untreated 0%, proteasome inhibitor 100%. Potency, µM (highest dose often 57.1 µM). hit rate 0.04% among 110,000; active means well fitted curve in the direction sought with a large enough effect in the signal ratio, not every such curve was filed as active; inconclusive means small, poorly fitted or top-dose-only effect, or a change in a side signal; the % refers to the signal ratio;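 further: the direction sought is a rising ratio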
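Luminescence ratio of IκBα-fused green versus native red beetle luciferase in OCI-Ly3 cells, 4 h post-doxycycline with compound; red signal alone, scaled from basal (0%) to zero light (-100%), flagged nonspecific or cytotoxic effects.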
Each line names hits and unclear results; the compound was inactive in the other large screens. Most compounds without a hit are left out; they make up all but 3% or so of the library. Unless noted, the call rests on the fitted dose curve; in most records, active means well fitted curve in the direction sought with a large enough effect; inconclusive means small, poorly fitted or top-dose-only effect, or another doubt; inactive means no such curve, though single readings can be large; an effect the other way counts as inactive or inconclusive.

O=C(O)c1ccc2c3c1cccc3c(=O)n1c3ccccc3nc21	CRE-bla Fsk 5.01µM
Fc1ccc([C@H]2CCNC[C@H]2COc2ccc3c(c2)OCO3)cc1	p53ts 39C tox 10µM, p53ts 32C kill 31.6µM, IkB sig inh inconclusive
Cc1ccc2nc3c(cc(C(N)=S)c(=N)n3CCCOC(C)C)c(=O)n2c1	CRE-bla Fsk 10µM
CCOCCCNC(=O)c1cnc2sc(N3CCCCCC3)nn2c1=O	none (no result: CRE-bla Fsk)
CCOC(=O)c1cc(-c2ccccc2)n(CC(=O)Nc2ccccc2OCC)c1C	none (no result: CRE-bla Fsk)
Cc1c(CCC(=O)O)c(=O)oc2cc3occ(-c4ccc(F)cc4)c3cc12	CRE-bla Fsk 10µM
COc1ccc(OC)c(NC(=O)CSc2nnc(CCCO)n2-c2ccccc2)c1	CRE-bla Fsk inconclusive
COc1ccc(-n2c(=O)c(C)nc3cnc(N(C)C)nc32)cc1	CRE-bla Fsk 12.6µM (no result: Imprint erasure)
COc1ccc(S(=O)(=O)N(CC(=O)NC(C)c2ccccc2)c2ccc(C)cc2)cc1OC (centres undefined)	IkB sig inh inconclusive (no result: CRE-bla Fsk)
COc1cc2c(C)nc3onc(-c4ccccc4)c3c2cc1OC	CRE-bla Fsk inconclusive
CCn1c(SCC(=O)Nc2cc(C)on2)nc2c(c1=O)SC(C)C2 (centres undefined)	none
Cc1nc2ccccc2c(=O)n1-c1ccc(NC(=O)c2cccc([N+](=O)[O-])c2)cc1	IkB sig inh inconclusive (no result: CRE-bla Fsk)
Cc1ccc(CS(=O)(=O)c2ncc(Cl)c(C(=O)Nc3nc4ccc(C)cc4s3)n2)cc1	p53ts 39C tox 13µM, p53ts 32C kill 16µM, IkB sig inh inconclusive (no result: CRE-bla Fsk)
CCCc1nc2ccccc2n2cc3c(=O)n(C)c(=O)n(C)c3c12	CRE-bla Fsk 5.01µM
CC(C)CC(=O)Nc1nc2nc(-c3ccccc3)cc(=O)n2[nH]1	none (no result: CRE-bla Fsk)
CC(C)(C)C(=O)Nc1ccc(-c2cn3ccsc3n2)cc1	p53ts 39C tox 0.79µM, p53ts 32C kill 0.63µM
Clc1ccc([C@@H](c2ccccc2Cl)C(Cl)Cl)cc1	none (no result: Imprint erasure, p53ts 39C tox, p53ts 32C kill)
Cc1ccc(CNC(=O)c2nc(S(=O)(=O)Cc3ccc(C)cc3)ncc2Cl)cc1	p53ts 39C tox 13µM, p53ts 32C kill 16µM (no result: CRE-bla Fsk)
CC(C)(C)C(=O)Nc1ccc(-c2nc3ccc(NC(=O)C(C)(C)C)cc3[nH]2)cc1	p53ts 39C tox inconclusive, p53ts 32C kill 7.94µM (no result: CRE-bla Fsk)
CN(C)c1ccc(C(CNS(=O)(=O)c2ccc(Br)cc2)N2CCOCC2)cc1 (centres undefined)	none (no result: CRE-bla Fsk)
CN1CCN(c2ccc(Cl)cc2NC(=O)c2cccc(S(=O)(=O)N(C)C)c2)CC1	CRE-bla Fsk 5µM
Cc1ccc(OCCn2c(C)c(/C=N/n3cnnc3)c3ccccc32)cc1	CRE-bla Fsk 1.6µM
Cc1ccccc1Nc1nnc(-c2ccc(C)c(S(=O)(=O)NCC3CCCO3)c2)c2ccccc12 (centres undefined)	IkB sig inh inconclusive (no result: CRE-bla Fsk)
CCOc1cc2c(cc1OCC)C(c1cc(OC)c(O)c(OC)c1)NCC2 (centres undefined)	CRE-bla Fsk 10µM
CN(C)c1ccc(NC(=O)CSc2nc3ccccc3c(=O)n2C2CCCCC2)cc1	none
CCOCCCNC(=O)C(c1ccccc1)N(Cc1cccs1)C(=O)c1ccc(NC(C)=O)cc1 (centres undefined)	IkB sig inh inconclusive (no result: CRE-bla Fsk)
CSc1ccc(CCNC(=O)C(C)n2nc(C)c3sc4ccccc4c3c2=O)cc1 (centres undefined)	p53ts 39C tox 10µM, p53ts 32C kill 10µM (no result: CRE-bla Fsk)
O=C(Nc1ccccn1)c1cc2ccccc2o1	p53ts 39C tox 5.01µM, p53ts 32C kill 4.47µM (no result: Imprint erasure, CRE-bla Fsk, IkB sig inh)
COC(=O)c1cc2sc(Cl)cc2n1Cc1cc(C)ccc1C	none (no result: CRE-bla Fsk)
COC(=O)c1c(SCC(=O)Nc2ccccc2OC)[nH]c2ccccc2c1=O	p53ts 39C tox inconclusive, IkB sig inh inconclusive (no result: CRE-bla Fsk)
CCC(=O)N1c2ccc(S(=O)(=O)NCc3cccc(OC)c3)cc2CC1C (centres undefined)	none (no result: CRE-bla Fsk)
O=C(c1cnc(N2CCOCC2)c2ccccc12)N1CCN(c2ccc(F)cc2)CC1	p53ts 39C tox inconclusive (no result: CRE-bla Fsk)
COc1cc(C(=O)Nc2cc(-c3nc4cc(C)ccc4o3)ccc2C)cc(OC)c1OC	p53ts 39C tox inconclusive, p53ts 32C kill 13µM, IkB sig inh inconclusive
COc1ccc(NC(=O)c2c(NCc3ccc(C)o3)sc3c2CCC(C)C3)c(OC)c1 (centres undefined)	p53ts 39C tox 20µM, p53ts 32C kill inconclusive, IkB sig inh inconclusive (no result: CRE-bla Fsk)
Cc1cc(C)cc(NS(=O)(=O)c2ccc3[nH]cc(C(=O)NCc4ccco4)c(=O)c3c2)c1	CRE-bla Fsk inconclusive, p53ts 39C tox 2µM, p53ts 32C kill inconclusive, IkB sig inh inconclusive
CCOC(=O)c1cccc(NC(=O)NC(C)c2c(-n3cccc3)sc3c2CCN(C)C3)c1 (centres undefined)	none (no result: Imprint erasure, CRE-bla Fsk, p53ts 39C tox, IkB sig inh)
CNC(=O)C1CCC(Cn2c(=O)c3sccc3n(CC(=O)N3CCC(C)CC3)c2=O)CC1 (centres undefined)	none (no result: CRE-bla Fsk)
CCCCCN1C(C(=O)c2ccccc2)=C(OC(=O)CC)c2ccccc2S1(=O)=O	p53ts 32C kill inconclusive (no result: CRE-bla Fsk)
CCC(Sc1nc(-c2ccccc2)[nH]c1S(=O)(=O)c1ccc(C)cc1)C(=O)O (centres undefined)	IkB sig inh inconclusive (no result: CRE-bla Fsk)
Cc1ccc(-n2c(=O)c3ccc(C(=O)NCc4ccco4)cc3n(Cc3ccccc3Cl)c2=O)cc1	none (no result: CRE-bla Fsk)
COc1ccc(CNc2nc(-c3cccc(NS(C)(=O)=O)c3)nc3ccccc23)c(OC)c1	CRE-bla Fsk inconclusive
COC(=O)C1C(=O)c2c([nH]c(C(=O)OCC3CCCO3)c2C)CC1C (centres undefined)	p53ts 39C tox inconclusive, p53ts 32C kill 12.6µM
CC(C)c1ccccc1S(=O)(=O)c1cc(N)c2ncccc2c1[N+](=O)[O-]	p53ts 39C tox 3.16µM (no result: CRE-bla Fsk, IkB sig inh)
COc1cc(-c2nnc(-c3cccs3)o2)cc(OC)c1OC	CRE-bla Fsk 2.51µM
Cc1cc(-c2cccnc2)c(C#N)c(SCC#N)n1	CRE-bla Fsk 13µM
Cc1nc(SCC(=O)Nc2ccc(C)c(F)c2)c2oc3ccccc3c2n1	CRE-bla Fsk 0.631µM
CNC(=O)CN1C(=O)COc2ccc(S(=O)(=O)N3CCC(C)CC3)cc21	none (no result: CRE-bla Fsk)
COC(=O)c1cc(NC(=O)c2nn(C)c3c2CSc2ccccc2-3)cc(C(=O)OC)c1	none (no result: CRE-bla Fsk)
Cc1cc(NC(=O)CSc2nc3ccccc3c(=O)n2C2CCCC2)no1	CRE-bla Fsk 12.6µM
Cc1nc(Nc2ccc3c(c2)OCCO3)c2oc3ccccc3c2n1	CRE-bla Fsk inconclusive
CNC(=O)c1ccc(NC(=O)c2nsc3ccccc23)cc1	p53ts 39C tox 7.9µM, p53ts 32C kill 7.9µM, IkB sig inh inconclusive (no result: CRE-bla Fsk)
CN(C)S(=O)(=O)c1cccc(C(=O)Nc2cc(Cl)ccc2O)c1	IkB sig inh inconclusive
Cn1c2ccccc2c2nnc(SCN3C(=O)c4ccccc4C3=O)nc21	CRE-bla Fsk inconclusive, IkB sig inh inconclusive
CN(C)c1ccc(-c2nc(Nc3ccncc3)c3ccccc3n2)cc1	CRE-bla Fsk 1.3µM, p53ts 39C tox 7.9µM, p53ts 32C kill 10µM (no result: Imprint erasure)
COc1ccc(C)cc1NS(=O)(=O)c1ccc2c(c1)CCCN2C(C)=O	none (no result: CRE-bla Fsk)
